The record followed here is PubChem BioAssay (Tox21).

Assay [1] is described as follows: qHTS assay to identify small molecule agonists of H2AX (AID 1224845; active = well fitted activation curve with a large enough effect in the signal ratio in the repeat runs, not every such curve was filed as active; the % refers to the signal ratio). In outline:
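Wild-type CHO-K1 cells, plated overnight, exposed 3hr at 37C to 15 concentrations (0.76% DMSO final). Lysed, then HTRF anti-pH2AX (S139) cryptate and anti-H2AX-d2 antibodies, 24 hr room temperature; 665/620 nm emission read.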

A short description of assay [2]: qHTS assay to identify small molecule agonists of H2AX - cell viability counter screen (AID 1224847; calls by dose curve; note: top concentration of the series differs between compounds; nearly all actives have a fitted effect of over 30% in size). In outline: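 Read-out: CellTiter-Glo luminescence, 30 min RT. Cells: wild-type CHO-K1, 1000/well, 10% FBS, plated overnight at 37C. Treatment: 15 concentrations, 3 hr, 37C, 0.76% DMSO.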
Assay [3] in a line: qHTS RealTime-Glo MT Cell Viability Assay in HepG2 cells - 24 hour (AID 1224867). Note: nearly all actives have a fitted effect of over 50% in size. The method, boiled down:
(§1)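 HepG2 cells (600/well) were dispensed with RealTime-Glo reagents, incubated 5 h at 37 °C, then treated with compounds in DMSO for up to 40 h. Nonlytic NanoLuc luminescence reflecting viable cells was read at each stated time point.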

Assay [4] in a line: qHTS RealTime-Glo MT Cell Viability Assay in HEK293 cells - 32 hour (AID 1224868). Note: top concentration of the series differs between compounds; nearly all actives have a fitted effect of over 50% in size. The method, boiled down: (§2)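 HEK293 cells seeded with NanoLuc/prosubstrate reagent, rested 5 h at 37 C, then dosed and kept at 37 C up to 40 h. Nonlytic real-time luminescence from viable cells read at 0, 8, 16, 24, 32 and 40 h.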
Assay [5] can be described thus: A CellTox Green Cytotoxicity Assay to monitor cytotoxicity in HEK293 cells - 0 hour (AID 1224869). Note: nearly all actives have a fitted effect of over 50% in size. In outline: (§3)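 HEK293 cells, 600/well, were preincubated 5 hours and then exposed to compounds at 37 C for up to 40 hours. A cell-impermeant cyanine dye staining dead-cell DNA was read by fluorescence at 0, 8, 16, 24, 32 and 40 h time points.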
Assay [6] can be described thus: qHTS RealTime-Glo MT Cell Viability Assay in HepG2 cells - 40 hour (AID 1224870). Note: nearly all actives have a fitted effect of over 50% in size. In outline:
(§4)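 HepG2 cells (600/well) mixed with RealTime-Glo MT reagent, settled 5 h at 37 C/5% CO2 before compound addition. Nonlytic NanoLuc luminescence from viable-cell prosubstrate reduction read repeatedly during 40 h treatment at 37 C.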

Assay [7] is described as follows: A CellTox Green Cytotoxicity Assay to monitor cytotoxicity in HEK293 cells - 40 hour (AID 1224871). Note: nearly all actives have a fitted effect of over 45% in size. Note: potency is the fitted concentration of half-maximal effect. The method, boiled down:
as §3

Assay [8] in a line: qHTS RealTime-Glo MT Cell Viability Assay in HEK293 cells - 16 hour (AID 1224872). In outline:
as §2

Assay [9] in a line: qHTS RealTime-Glo MT Cell Viability Assay in HepG2 cells - 8 hour (AID 1224873). Note: nearly all actives have a fitted effect of over 55% in size. In outline:
as §4

Assay [10] can be described thus: qHTS RealTime-Glo MT Cell Viability Assay in HEK293 cells - 40 hour (AID 1224874). Note: nearly all actives have a fitted effect of over 50% in size. As to conditions: RealTime-Glo luminescence; max response: hits give low values. In outline: (§5)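 600 cells/well were plated with the nonlytic NanoLuc/prosubstrate reagent, pre-incubated 5 h, then given 23 nL of compound in DMSO. Incubation at 37 C for 40 h, with luminescence from viable-cell-reduced substrate read repeatedly from 0 h.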

Assay [11] can be described thus: A CellTox Green Cytotoxicity Assay to monitor cytotoxicity in HEK293 cells - 24 hour (AID 1224875). Note: nearly all actives have a fitted effect of over 45% in size. The method, boiled down: as §3
A short description of assay [12]: qHTS RealTime-Glo MT Cell Viability Assay in HepG2 cells - 32 hour (AID 1224877). Note: nearly all actives have a fitted effect of over 55% in size. In outline:
as §1

The nature of assay [13]: A CellTox Green Cytotoxicity Assay to monitor cytotoxicity in HepG2 cells - 24 hour (AID 1224878). Note: nearly all actives have a fitted effect of over 45% in size. Note: potency is the fitted concentration of half-maximal effect. In outline: (§6)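 HepG2 cells, 600/well, preincubated 5 h with CellTox Green dye, then exposed to Tox21 compounds in DMSO at 37 C for up to 40 h. Dead-cell DNA fluorescence read at the indicated time point.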
Assay [14] can be described thus: A CellTox Green Cytotoxicity Assay to monitor cytotoxicity in HepG2 cells - 40 hour (AID 1224879). Note: nearly all actives have a fitted effect of over 40% in size. Note: potency is the fitted concentration of half-maximal effect. In outline:
as §6

Assay [15] can be described thus: A CellTox Green Cytotoxicity Assay to monitor cytotoxicity in HEK293 cells - 32 hour (AID 1224881). Note: nearly all actives have a fitted effect of over 40% in size. Note: potency is the fitted concentration of half-maximal effect. The method, boiled down: as §3
Assay [16] is described as follows: A CellTox Green Cytotoxicity Assay to monitor cytotoxicity in HepG2 cells - 16 hour (AID 1224876). Note: nearly all actives have a fitted effect of over 45% in size. In outline:
as §6

The nature of assay [17]: qHTS RealTime-Glo MT Cell Viability Assay in HEK293 cells - 0 hour (AID 1224880). The method, boiled down: as §5
A short description of assay [18]: qHTS assay to identify small molecule agonists of the hypoxia (HIF-1) signaling pathway (AID 1224846; active = well fitted activation curve with a large enough effect in the signal ratio in the repeat runs, not every such curve was filed as active; the % refers to the signal ratio). The method, boiled down:
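HRE-bla ME-180 beta-lactamase reporter cells in medium with 0.5% dialyzed FBS, pre-incubated 5 h then exposed to compounds 17 h at 37C, 5% CO2; reporter induction read with CCF4-AM FRET substrate.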

Assay [19] can be described thus: qHTS assay to identify small molecule antagonists of the estrogen related receptor (ERR) signaling pathway from Tox21 library (AID 1224848). Note: nearly all actives have a fitted effect of over 50% in size. The method, boiled down: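 ERR reporter cell line (from NTP) seeded 2,000 cells/well, rested 6 h at 37 C/5% CO2, then pin-dosed with compounds in DMSO. After 18 h at 37 C, ONE-Glo added; luminescence read after 30 min at room temperature.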

A short description of assay [20]: qHTS assay to identify small molecule agonists of the estrogen related receptor (ERR) signaling pathway from Tox21 library (AID 1224849; calls by dose curve; note: nearly all actives have a fitted effect of over 15% in size). As to conditions: ERR reporter cell line, ONE-Glo luciferase, 18 h; at 92.4 µM (top of the series) unless noted. The method, boiled down: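 ERR reporter cells (NTP line) pre-incubated 6 hours at 37 C, then exposed to compounds for 18 hours at 37 C. ONE-Glo luciferase luminescence was read after 30 minutes at room temperature.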

A number with no mark means an inactive call. Results filed as inconclusive are left out. Active and inactive are the calls of the source. Unless noted, calls come from the whole dose curve; as a rule, active = well fitted curve in the direction sought with a large enough effect in the repeat runs; inconclusive = weak or mixed curves; inactive = no such curve, though single readings can be large; an effect the other way counts as inactive or inconclusive.
% is set by controls: 0 for no effect and ±100 for the full control effect.

As to `O=C(O)Cn1c(C(=O)Nc2nc(-c3ccccc3Cl)cs2)cc2ccccc21`, the Potency result in [1], in assay [2], in assay [3], in assay [4], in assay [5] and in assay [6] was “inactive” in each case. The Potency result in [7], in [8], in assay [9], in [11], in assay [12] and in assay [13] was “inactive” in each case. Moreover, the Potency entry in [14] and in assay [15] was “inactive” throughout. For the same molecule, the max response in [10] was -2.19%.

In the case of `CC(C)=CCCC(C)CC=O` (centres undefined), the Potency result in assay [1], in [2], in assay [3], in [4], in [5] and in assay [6] was “inactive” throughout. Also, the Potency result in [7], in assay [8], in [9], in assay [11], in [16] and in assay [12] was “inactive” in each case. Also, the Potency result in assay [13], in assay [17] and in [15] was “inactive” in each case. Also, in [10], the max response was -1.27%.

For the molecule `Cc1ccc2c(ccc3ccccc32)c1`, the Potency result in [1], in [3], in [5], in assay [6], in [7] and in assay [8] was “inactive” throughout. In addition, the Potency entry in assay [11], in assay [16], in assay [12], in [13], in assay [14] and in assay [15] was “inactive” in each case. Also, the molecule was called inactive in [18].

In the case of `CCCCc1cc2ccccc2c(OCCN(C)C)n1`, the Potency entry in assay [1], in assay [3], in assay [5], in [6], in assay [9] and in [12] was “inactive” throughout. Moreover, the molecule was classed as inactive in assay [18]. Besides, the Potency in assay [7] and in assay [15] was 21.3 µM (active) throughout.

In the case of `CCCCCc1ccc(N)cc1`, the Potency result in assay [1], in [3], in [4], in assay [5], in assay [6] and in assay [8] was “inactive” throughout. Moreover, the Potency entry in assay [9], in assay [12] and in [17] was “inactive” each time. Further, in assay [18], the call was inactive. Besides, the Potency in assay [7], in assay [13] and in assay [14] was 49 µM (active) in each case. Besides, the max response in [10] was -15.3%.

With `CC(O)C1CCCCC1` (centres undefined), the result in [18] was inactive. Moreover, the Potency entry in assay [2], in assay [19], in [4], in [5], in assay [6] and in [7] was “inactive” throughout. The Potency result in [8], in assay [9], in [11], in [16], in assay [12] and in assay [13] was “inactive” in each case. The Potency result in [14], in assay [17] and in assay [15] was “inactive” each time. Also, the activity change, positive = activation in assay [20] is 6.48%. Further, the max response in assay [10] is 3.26%.

As to `C#CCOC(=O)[C@@H](C)Oc1ccc(Oc2ncc(Cl)cc2F)cc1`, in assay [18], the call was inactive. Also, the Potency result in [2], in assay [3], in assay [4], in assay [5], in [6] and in [8] was “inactive” throughout. In addition, the Potency entry in assay [11], in assay [16], in [12], in [13], in assay [14] and in [17] was “inactive” each time. In assay [15], the Potency entry was “inactive”. For the same molecule, in [20], the activity change, positive = activation was -13.6%. In [10], the max response is -16.3%.

Take `CC(C)NCC(O)c1cc(O)cc(O)c1` (centres undefined): the molecule was called inactive in [18]. Besides, the Potency entry in [2], in assay [19], in [3], in [4], in [5] and in assay [6] was “inactive” in each case. Also, the Potency entry in assay [7], in assay [8], in assay [9], in assay [11], in assay [16] and in assay [12] was “inactive” each time. Also, the Potency entry in assay [13], in assay [14] and in [15] was “inactive” in each case. The activity change, positive = activation in assay [20] was 10.5% [at 42.5 µM]. Also, the max response in [10] is 1.47%.

On to `CCCC(=O)OCC`, for which, in [18], the result was inactive. Besides, the Potency entry in [2], in assay [3], in [5], in [6], in [7] and in [8] was “inactive” in each case. Also, the Potency result in assay [9], in assay [11], in [16], in [12], in assay [13] and in assay [14] was “inactive” in each case. Further, the Potency result in assay [17] and in [15] was “inactive” throughout. In addition, the max response in [10] is 20%.

`O=C(O)Cc1sc(-c2ccccc2)nc1-c1ccc(Cl)cc1`: in assay [18], the molecule was called inactive. The Potency result in assay [2], in assay [3], in assay [4], in [5], in [6] and in assay [7] was “inactive” each time. Also, the Potency entry in assay [8], in assay [9], in [11], in assay [12], in [13] and in [14] was “inactive” in each case. For the same molecule, the Potency result in assay [15] is “inactive”. Further, the activity change, positive = activation in assay [20] is -15.3% [at 42.5 µM]. For the same molecule, the max response in assay [10] was 0.938%.

Regarding `SC1CCCC1`, the call in assay [18] was inactive. Moreover, the Potency result in assay [2], in assay [3], in assay [4], in [5], in assay [6] and in assay [7] was “inactive” throughout. The Potency result in assay [8], in [9], in [11], in [16], in assay [12] and in assay [13] was “inactive” in each case. For the same molecule, the Potency result in assay [14], in assay [17] and in assay [15] was “inactive” throughout. Moreover, the max response in [10] is 8.94%.

For the molecule `CC(C)CCCC(C)CCO` (centres undefined), in assay [18], the molecule was classed as inactive. The Potency result in assay [2], in assay [3], in assay [4], in [5], in [6] and in assay [7] was “inactive” throughout. Moreover, the Potency entry in assay [8], in [9], in [11], in [12], in assay [17] and in [15] was “inactive” throughout. Also, the max response in assay [10] was 14.4%.

Regarding `NCc1ccccc1`, the molecule was called inactive in assay [18]. In addition, the Potency entry in [2], in assay [3], in assay [4], in assay [5], in assay [6] and in [7] was “inactive” in each case. The Potency result in assay [8], in [11], in assay [12], in assay [13], in assay [14] and in assay [17] was “inactive” each time. The Potency result in assay [15] is “inactive”. Further, the max response in assay [10] is 2.09%.

`CCCCCCCCCC(=O)OCC`: in assay [18], the call was inactive. The Potency result in [2], in [3], in [4], in assay [5], in assay [6] and in assay [7] was “inactive” each time. The Potency result in assay [8], in assay [11], in assay [16], in [12], in assay [13] and in assay [14] was “inactive” each time. In addition, the Potency result in assay [17] and in [15] was “inactive” throughout. Besides, the max response in assay [10] was -6.56%.

In the case of `COc1ccc2[nH]c(S(=O)Cc3ncc(C)c(OC)c3C)nc2n1` (centres undefined), the call in [18] was inactive. Also, the Potency result in [2], in assay [3], in [4], in [5], in assay [6] and in assay [7] was “inactive” each time. For the same molecule, the Potency entry in [8], in [11], in assay [12], in assay [13], in assay [14] and in assay [17] was “inactive” in each case. Also, the Potency entry in [15] was “inactive”. For the same molecule, the activity change, positive = activation in [20] is -23.9% [at 42.5 µM]. The max response in assay [10] was -17.3%.
